# Source: PubChem BioAssay AID504832 (National Center for Advancing Translational Sciences (NCATS), 2011)
# In all, about 310,000 compounds went through this assay and about 18,000 (5.8%) were called active. Inconclusive results (about 22%) are left out. The call rests on the fitted dose curve; in most records, active means well fitted inhibition curve with a large enough effect; inconclusive means small, poorly fitted or top-dose-only effect, or another doubt; inactive means no such curve, though single readings can be large or run the other way. Only a selection was taken, and actives are over-represented in it overall.
# Experiment: Primary qHTS for delayed death inhibitors of the malarial parasite plastid, 48 hour incubation
# Details: P. falciparum luciferase growth in erythrocytes; series mostly up to 28.7 µM; activity change, negative = inhibition: at the top concentration
# Procedure, shortened: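 Read-out is firefly luciferase luminescence from an integrated reporter in P. falciparum, so falling signal marks reduced parasite growth. Infected erythrocytes were at 2% hematocrit and 0.1% parasitemia (final) in Albumax-supplemented RPMI 1640.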
# On the % scale 0 is the no-effect control and ±100 the full control effect; potency means the concentration at half of the fitted maximal effect.
SMILES,"activity change, negative = inhibition",Potency
COc1cccc(OC)c1C(=O)NC(=S)Nc1ccc(N2CCOCC2)c(Cl)c1,,14.7 µM (active)
CN(C(=O)c1cccc([N+](=O)[O-])c1)c1ccccc1C(=O)NCc1ccccc1,13.1% (inactive),
CC(C)n1cnc2c(Nc3cccc(Cl)c3)nc(N(CCO)CCCO)nc21,,7.38 µM (active)
O=C(CCCO)N/N=C/c1cc(Br)ccc1O,-7.77% (inactive),
Cc1n[nH]c(=O)c2c(NC(=O)CSc3ccccc3F)oc(C)c12,8.5% (inactive),
Cc1ccc(C(=O)CNc2ccc(F)cc2)cc1,-7.87% (inactive),
Cc1c(O)c(C)c2c(c1O)C(=O)C[C@@H](c1ccccc1)O2,,13.1 µM (active)
COc1ccc(N(CCC(=O)NCCc2ccccc2)S(=O)(=O)c2ccc(C)cc2C)cc1,-3.86% (inactive),
CC(C)CNS(=O)(=O)c1ccc(CCC(=O)NCc2ccc(Cl)cc2)cc1,-15.5% (inactive),
Cc1ccc(Cn2c(C)c3cnn(CC(=O)NCc4ccccn4)c(=O)c3c2C)cc1,17.8% (inactive),
O=c1oc2ccc(C#CC3(O)CCCCC3)cc2cc1-n1cc(-c2ccsc2)nn1,0% (inactive),
CC(C)Cn1cnc2c1c(=O)n(CC(O)c1ccccc1)c(=O)n2CC(C)C (stereo unspecified),,4.65 µM (active)
COc1ccc(S(=O)(=O)NCc2ccc(C(=O)N3CCC4(CC3)OCCO4)cc2)cc1,1.88% (inactive),
Cc1cccc([C@@H]2[C@@H]3C(=O)N(C)C(=O)[C@@H]3[C@@H]3C(=O)Nc4ccccc4C(=O)N23)c1,24.5% (inactive),
COc1ccc(CCNC(=O)C(=O)NCc2ccccc2C)cc1OC,-8.37% (inactive),
C/C(=N/OC(=O)c1ccc(Br)cc1)c1ccc(C)cc1,19.2% (inactive),
COc1cc(CNCc2ccc(OC)c3ccccc23)cc(OC)c1OC,-29.2% (inactive),
CC(=O)c1sc(NC(=O)CCCOc2ccccc2C)nc1C,9.54% (inactive),
O=C(NCC(=O)N1CCN(c2ncc(C(F)(F)F)cc2Cl)CC1)c1ccc(Br)o1,-23% (inactive),
CC(C)C(=O)Nc1oc(-c2ccccc2)cc1C#N,,1.85 µM (active)
CC(=O)N1CCN(CC(=O)Nc2ccc(C)c(F)c2)CC1,-12.4% [at 0.00184 µM] (inactive),
CO[C@H]1[C@@H]2C=CO[C@@H](O[C@H]3O[C@@H](CO)[C@H](O)[C@@H](O)[C@@H]3O)[C@@H]2[C@@]2(CO)O[C@@H]12,29.6% (inactive),

SMILES,"activity change, negative = inhibition",Potency
COc1ccc(CCn2nnnc2C(c2ccccc2)N2CCN(C)CC2)cc1OC (stereo unspecified),-0.211% (inactive),
COc1ccc(/C=C/C(=O)c2ccc(NS(=O)(=O)c3ccc(C)cc3)cc2)cc1O,,14.7 µM (active)
N/C(=N\OC(=O)N1c2ccccc2Sc2ccccc21)c1ccc(Br)cc1,,8.28 µM (active)
Cc1cc(C)nc(NS(=O)(=O)c2ccc(N3C(=O)C4CCCCC4C3=O)cc2)n1 (stereo unspecified),26.1% (inactive),
CCOC(=O)c1ccccc1NC(=O)COC(=O)C(Cc1c[nH]c2ccccc12)NC(C)=O (stereo unspecified),15.1% (inactive),
Cn1nc(C(F)(F)F)c2cc(NC(=O)OCC(C)(C)C)sc21,,2.33 µM (active)
CN1CCN(S(=O)(=O)c2ccc(N3CCN(c4ccccc4O)CC3)c([N+](=O)[O-])c2)CC1,,11.7 µM (active)
C=CCN1C2CCCC1CC(NC(=S)Nc1cccc(OC)c1)C2 (stereo unspecified),-19.1% (inactive),
CN1CCN(NC(=O)Nc2ccc(Br)cc2)CC1,84% (inactive),
Oc1ccc2ccccc2c1C=Nc1ccccc1,24.6% (inactive),
O=C(NCCN1CCOCC1)c1ccc2c(c1)ncn2C1CCCC1,33.8% (inactive),
O=C(NCCc1c[nH]c2ccccc12)C(=O)NCC1CCCO1 (stereo unspecified),13.2% (inactive),
COc1ccc(NC(=O)CSc2nc(SC)ns2)c(OC)c1,152% (inactive),
O=C(Nc1ccc2c(c1)OCO2)C1CC1(Cl)Cl (stereo unspecified),34.4% (inactive),
O=C(Nc1ccc(S(=O)(=O)N2CCCC2)cc1Cl)C1=COCCO1,-19.6% (inactive),
COc1ccc(C(=O)c2c(C)c(CCC#N)n3ccccc23)c(OC)c1,-8.61% (inactive),
Cc1cccc(N(C(=O)Cc2cccs2)C(C(=O)NCc2ccco2)c2ccncc2)c1 (stereo unspecified),9.15% (inactive),
O=C(Nc1ccc(Cl)cc1)Nc1ccc(Oc2cccnc2)nc1,61.4% (inactive),
CC(CCc1ccccc1)NC(=O)c1cnc(Cl)c(Cl)c1 (stereo unspecified),5.45% (inactive),
C[C@@H](NC(=O)[C@@H]1Cc2ccccc2CN1)C(=O)NC1CCCC1,-0.639% (inactive),
COc1ccccc1CN(C)c1nnnn1-c1ccccc1,-3.57% (inactive),
CCOc1ccc(C(C)=O)cc1COC(=O)CN1C(=O)NC2(CCCC2)C1=O,,13.1 µM (active)

SMILES,"activity change, negative = inhibition",Potency
O=C(NC1CCN(S(=O)(=O)c2ccc(F)cc2)CC1)c1ccccc1,-8.27% (inactive),
O=C(NNC(=O)c1cccnc1)Nc1ccccc1,-5.94% (inactive),
COC(=O)C1(CCSC)NC(c2ccc(OC)cc2OC)C2C(=O)N(c3cccc(C(C)=O)c3)C(=O)C21 (stereo unspecified),-19.3% (inactive),
Cc1cccc(NC(=O)Nc2nnc(-c3ccccc3)o2)c1,10.4% (inactive),
Cc1cnc(NC(=O)c2ccc(Cl)nc2)s1,-10.1% (inactive),
Cn1nnnc1SCC(=O)N1CCN(C(c2ccccc2)c2ccccc2)CC1,,9.28 µM (active)
O=C(c1cc(-c2ccc(Cl)cc2)on1)N1CCN(c2ccccc2)CC1,109% (inactive),
COc1ccc(N(CC(=O)Nc2ccc(C)cc2C)S(=O)(=O)c2ccccc2[N+](=O)[O-])c(OC)c1,,9.28 µM (active)
CC(NCc1cccs1)C(=O)Nc1cc(Cl)cc(Cl)c1 (stereo unspecified),-12.9% (inactive),
Nc1c(N(CCCO)C(=O)C2CCCC2)c(=O)[nH]c(=O)n1Cc1ccccc1,3.41% (inactive),
COC(=O)c1ccccc1NC(=O)CSc1nc2c(c(=O)[nH]1)CCC2,20.7% (inactive),
CC(C)c1ccc(S(=O)(=O)N2CCC3(CC2)OCCO3)cc1,-3.34% (inactive),
CCOC(=O)c1ccccc1NS(=O)(=O)c1ccc(OC)cc1,-12.7% (inactive),
CCN(Cc1ccccc1)S(=O)(=O)c1cc2c3c(c1)CCN3C(=O)CC2,-3.66% (inactive),
CC1CN(C(=S)Nc2ccccc2F)CC(C)O1 (stereo unspecified),-5.26% (inactive),
CN1C(C(=O)NCC2CC2)CC2Cn3c(nc4ccccc43)C21 (stereo unspecified),-24.1% (inactive),
O=C(CSc1ncccn1)N1CCCC1,15.9% (inactive),
CC(C)(C)c1cc[n+](-c2[nH]c(=O)sc2/C=N/N=C(\[O-])c2ccccc2)cc1,-0.526% (inactive),
CCOc1ccc(-n2c(N)c(C(=O)NCC3CCCO3)sc2=S)cc1 (stereo unspecified),8.29% (inactive),
COc1cccc(CNC(=O)CCC2CCCN(C(=O)c3cc(C)[nH]n3)C2)c1 (stereo unspecified),0% (inactive),
CS(=O)(=O)N1CCN=C1SCc1ccc(F)cc1,-13.1% (inactive),
CCCOC(=O)c1[nH]c2c(c1C)C(=O)CC(c1cc(OC)c(OC)c(OC)c1)C2 (stereo unspecified),,1.65 µM (active)

SMILES,"activity change, negative = inhibition",Potency
O=C(c1cccc(S(=O)(=O)Nc2ccccc2Cl)c1)N1CCN(C(=O)c2ccco2)CC1,-20.7% (inactive),
COc1ccccc1Nc1nc(N)nc(CSC(=S)N2CCOCC2)n1,21.3% (inactive),
Cc1ccc(-c2nnc(SCC(=O)N/N=C/c3cccs3)n2-c2ccc(C)cc2)cc1,-12.7% (inactive),
CCOC(=O)C1(Cc2ccccc2C)CCCN(C(=O)CN2C(=O)CSC2=O)C1 (stereo unspecified),18% (inactive),
COc1ccccc1C(=O)NCc1nnc(SC(C)C(=O)Nc2nccs2)n1C (stereo unspecified),1.13% (inactive),
Cc1cc(N2CCN(c3ccccc3)CC2)nc(N2CCOCC2)n1,-20.2% (inactive),
O=C(CC1NCCNC1=O)Nc1ccc(Oc2ccccc2)cc1 (stereo unspecified),34.8% (inactive),
Cc1nc(C)c(C(=O)N(c2ccc(C)c(C)c2)C(C(=O)NCc2ccco2)c2ccccc2)s1 (stereo unspecified),,11.7 µM (active)
COc1ccc(CC(=O)NC(C)CCc2ccccc2)cc1 (stereo unspecified),-23% (inactive),
Cc1ccccc1OCC(=O)N(Cc1cccc(F)c1)C1CCS(=O)(=O)C1 (stereo unspecified),8.11% (inactive),
COc1ccc(CNC(=O)c2cc(=O)c3c(C)cc(C)cc3o2)cc1,9.71% (inactive),
O=C(CSc1nnc(-c2ccco2)n1Cc1ccccc1)NC(=O)NCc1ccco1,,10.4 µM (active)
CCn1c(-c2ccncc2)n[nH]c1=S,0.239% (inactive),
CCOC(=O)CC1C(=O)NCCN1c1nc2c(C)cccn2c(=O)c1/C=C1\SC(=S)N(C(C)CC)C1=O (stereo unspecified),,8.28 µM (active)
CCCn1nc(NS(=O)(=O)c2ccc(F)cc2)c2cc3ccccc3nc21,20.1% (inactive),
O=C(NCCCN1CCOCC1)c1ccc([N+](=O)[O-])cc1[N+](=O)[O-],8.63% (inactive),
CCCN(C(=O)c1nc2nccc(C)n2n1)c1c(N)n(Cc2ccccc2)c(=O)[nH]c1=O,-14% (inactive),
COc1ccc(Cc2nnc(NC(=O)c3ccc(OC)cc3OC)s2)cc1,,1.65 µM (active)
COc1ccc(CNC(=O)CN2C(=O)NC3(CCCc4sccc43)C2=O)cc1 (stereo unspecified),-0.331% (inactive),
COc1ccc(OCC(O)CN(C)C(=O)C(C)Oc2ccccc2)cc1 (stereo unspecified),-15.8% (inactive),
O=C(NCCS(=O)(=O)N1CCN(c2ccccc2)CC1)c1ccco1,4.48% (inactive),
CCN(c1ccccc1)S(=O)(=O)c1cc2c(cc1C)n(C)c(=O)c(=O)n2C,19.7% (inactive),

SMILES,"activity change, negative = inhibition",Potency
N#C/C(=C\c1ccc(-c2cccc([N+](=O)[O-])c2)o1)C(=O)NCCN1CCOCC1,,10.4 µM (active)
CCc1ccccc1S(=O)(=O)Cc1ccc(C(=O)NCCc2ccccc2)o1,-4.64% (inactive),
N#Cc1c(Cl)nc(-c2cccnc2)nc1-c1ccccc1,0.537% (inactive),
Cc1ccc(C(=O)NCC(=O)OCC(=O)NC2CCCCCCC2)cc1,-0.0814% (inactive),
CC(=O)N1CCc2cc(S(=O)(=O)NC3CCCCC3)ccc21,-10.2% (inactive),
Cc1ccc2[nH]c(=O)c(CC(=O)O)c(-c3ccccc3)c2c1,9.7% (inactive),
CCN(Cc1ccccc1)C(=O)Cc1ccc(OC)c(S(=O)(=O)N2CCOCC2)c1,-15.6% (inactive),
COc1ccc(Sc2nc(-c3ccccc3)ncc2OC)cc1,60.4% (inactive),
CCOc1ccc(-c2cc(C)[n+](CCN(CC)CC)c(-c3ccc(OCC)cc3)c2)cc1,,0.329 µM (active)
Cc1ccc2c(cnn2C(=O)CCC(=O)NC2CCCC2)c1,7.75% (inactive),
Cc1ccc(S(=O)(=O)N[C@@H](Cc2ccccc2)C(=O)N2CCC(C(=O)N[C@H](C(=O)O)C(C)O)CC2)cc1 (stereo partly specified),18.2% (inactive),
c1ccc2sc(N3CCNCC3)nc2c1,13.3% (inactive),
c1ccc2c(NCC3CCCO3)nc(-c3ccncc3)nc2c1 (stereo unspecified),,13.1 µM (active)
O=C(Nc1cccc(Cl)c1Cl)c1ccccc1NC(=O)C1CC=CCC1C(=O)O (stereo unspecified),3.31% (inactive),
CC(=O)NCc1ccc(-c2csc(NC(=O)CCCc3nc4ccccc4c(=O)[nH]3)n2)cc1,,9.28 µM (active)
CN(c1cccc(NC(=O)Nc2ccc(Cl)cc2)c1)S(C)(=O)=O,45.8% (inactive),
NC(=O)NC(=O)C(OC(=O)CCNS(=O)(=O)c1ccccc1)c1ccccc1 (stereo unspecified),5.13% (inactive),
O=C(c1cccc(C(=O)N2CCN(c3ccc(F)cc3)CC2)c1)N1CCN(c2ccc(F)cc2)CC1,,13.1 µM (active)
